Laboratory results as given in PubChem BioAssay (Tox21).
Inconclusive results are not listed. Active and inactive are the calls of the source. Unless noted, the call rests on the fitted dose curve; in most records, active means well fitted curve in the direction sought with a large enough effect in the repeat runs; inconclusive means weak or mixed curves; inactive means no such curve, though single readings can be large; an effect the other way counts as inactive or inconclusive.

Legend:
[1] = qHTS assay to identify small molecule agonists of the sonic hedgehog signaling (Shh) pathway (AID 1259368; calls by dose curve; further: series mostly up to about 92 µM; nearly all actives have a fitted effect of over 15% in size)
Summary of the method: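 NIH/3T3-derived 3T3Gli1-Luc cells carrying a stably integrated Gli1 response element–firefly luciferase reporter were plated, left 4 hr at 37 C, then given compounds in DMSO for 24 hr. Luminescence was read 30 min after adding luciferase reagent.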

[2] = qHTS assay to identify small molecule antagonists of the sonic hedgehog signaling (Shh) pathway (AID 1259369; calls by dose curve; further: nearly all actives have a fitted effect of over 45% in size; further: potency means the concentration at half of the fitted maximal effect)
Summary of the method: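 NIH/3T3-derived 3T3Gli1-Luc cells with stably integrated Gli1-Luc reporter were preincubated 4hr at 37 C, then given compounds in DMSO plus Shh conditioned medium and incubated 24hr. Firefly luciferase luminescence read after 30min reagent at room temperature.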

[3] = qHTS assay to identify small molecule agonists of the androgen receptor (AR) signaling pathway in the presence of an antagonist - cell viability counter screen (AID 1259379);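 further: MDA-kb2 human breast cancer cells carrying an MMTV luciferase reporter; series mostly up to about 92 µM; nearly all actives have a fitted effect of over 25% in size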
Summary of the method: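 MDA-kb2 human breast carcinoma cells (stable MMTV-luciferase, AR/GR responsive) were seeded 3,000 cells/well, pre-incubated 5 hr at 37C without CO2, then given 3.0uM nilutamide and compounds at 15 concentrations for 16 hr. Viability was read by CellTiter-Fluor fluorescence.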

[4] = qHTS assay to identify small molecule agonists of the estrogen receptor beta (ER-beta) signaling pathway - cell viability counter screen (AID 1259380); further: nearly all actives have a fitted effect of over 30% in size; further: potency means the concentration at half of the fitted maximal effect
Summary of the method: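 ER-beta-UAS-bla HEK293T cells in medium with 2% charcoal-stripped FBS were preincubated 6 hr at 37C, dosed with compound in DMSO for 16 hr, then after the bla read, CellTiter-Glo was added for 30 min at room temperature; luminescence recorded.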

[5] = qHTS assay to identify small molecule antagonists of the estrogen receptor beta (ER-beta) signaling pathway - cell viability counter screen (AID 1259382); further: nearly all actives have a fitted effect of over 55% in size; further: potency means the concentration at half of the fitted maximal effect
Summary of the method: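 ER-beta-UAS-bla HEK293T cells (2,000/well, 2% charcoal-stripped FBS) were pre-incubated 6 hr at 37C, then given compound plus 1nM final 17-beta-estradiol for 16 hr. Viability was read in the same wells by CellTiter-Glo luminescence after 30 min at room temperature.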

[6] = biological target: Estrogen receptor (Homo sapiens) (UniProt P03372); test: qHTS assay to identify small molecule agonists of the estrogen receptor alpha (ER-alpha) signaling pathway in the presence of an antagonist (AID 1259383; calls by dose curve; further: top concentration of the series differs between compounds; nearly all actives have a fitted effect of over 15% in size)
Summary of the method: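 VM7Luc4E2 cells (endogenous full-length ER-alpha, 4×ERE-luciferase) were precultured 5 days in phenol red-free medium with 10% charcoal-stripped FBS, given 10.0nM ICI-182,780 (final), then treated with compounds at 15 concentrations for 22hr at 37C; luminescence read with ONE-Glo.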

[7] = qHTS assay to identify small molecule agonists or antagonists of the thyroid stimulating hormone receptor (TSHR) signaling pathway - wild type cell line counter screen (AID 1259384; calls by dose curve)
Summary of the method: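 Wild-type HEK293 cells were plated 18 h at 37 C/5% CO2, pin-dosed with compound plus Ro20-1724 medium, held 30 min at room temperature, then given cAMP-d2 and anti-cAMP-cryptate; fluorescence was read after 1 h. Fifteen concentrations, triplicate.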

[8] = biological target: Thyrotropin receptor (Homo sapiens) (UniProt P16473); test: qHTS assay to identify small molecule antagonists of the thyroid stimulating hormone receptor (TSHR) signaling pathway (AID 1259385; calls by dose curve; further: nearly all actives have a fitted effect of over 20% in size)
Summary of the method: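 TSHR-HEK293 cells were plated and held 18 h at 37C/5% CO2, then given compound plus Ro20-1724 and stimulated with TSH at 1.5 ng/mL final. After 30 min at room temperature, cAMP was detected with cAMP-d2/anti-cAMP-cryptate (1 h) by fluorescence.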

[9] = biological target: Progesterone receptor (Homo sapiens) (UniProt P06401); test: qHTS assay to identify small molecule agonists of the progesterone receptor (PR) signaling pathway (AID 1346784; calls by dose curve; further: nearly all actives have a fitted effect of over 30% in size)
Summary of the method: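 PR-UAS-bla HEK 293T cells carrying a UAS-driven beta-lactamase reporter were seeded in medium with 2% charcoal-stripped FBS, preincubated 6 hr at 37C, then exposed to compounds in DMSO for 16 hr; agonism was read by LiveBLAzer B/G FRET fluorescence.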

[10] = biological target: Progesterone receptor (Homo sapiens) (UniProt P06401); test: qHTS assay to identify small molecule antagonists of the progesterone receptor (PR) signaling pathway (AID 1346795; active means well fitted inhibition curve with a large enough effect in the signal ratio in the repeat runs, not every such curve was filed as active; the % refers to the signal ratio; further: potency means the concentration at half of the fitted maximal effect)
Summary of the method: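 PR-UAS-bla HEK293T cells carrying a UAS-driven beta-lactamase reporter were plated in medium with 2% charcoal-stripped FBS and rested 6 hr at 37C. Compounds were added with 1 nM R5020 (final) for 16 hr, then FRET substrate loaded 2 hr at room temperature.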

[11] = qHTS assay to identify small molecule antagonists of the progesterone receptor (PR) signaling pathway - cell viability counter screen (AID 1346798); further: series mostly up to about 92 µM; nearly all actives have a fitted effect of over 50% in size
Summary of the method: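 PR-UAS-bla HEK293T cells in medium with 2% charcoal-stripped FBS were treated with compounds plus R5020 for 16 hr at 37C. Cell viability was then read by CellTiter-Glo luminescence after 30 min at room temperature in the same wells.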

[12] = qHTS assay to identify small molecule antagonists of the TGF-beta/Smad signaling pathway - cell viability counter screen (AID 1346824); further: nearly all actives have a fitted effect of over 50% in size
Summary of the method: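 SBE-bla HEK 293T cells were plated overnight at 37 C, then given compounds in DMSO plus TGF-beta1 (added as 0.25 ng/mL solution) for 5 hr. After the bla read, CellTiter-Glo was added to the same wells and luminescence read after 30 min at room temperature.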

[13] = qHTS assay to identify small molecule agonists of the TGF-beta/Smad signaling pathway - cell viability counter screen (AID 1346829); further: top concentration of the series differs between compounds; nearly all actives have a fitted effect of over 45% in size
Summary of the method: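 SBE-bla HEK 293T cells plated overnight, compound exposure 5 hr at 37 C. Viability read in the same wells by CellTiter-Glo luminescence after 30 min at room temperature, following the beta-lactamase read.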

[14] = qHTS assay to identify small molecule agonists of the TGF-beta/Smad signaling pathway (AID 1346859; active means well fitted activation curve with a large enough effect in the signal ratio in the repeat runs, not every such curve was filed as active; the % refers to the signal ratio; further: series mostly up to about 77 µM)
Summary of the method: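 HEK 293T cells stably carrying a beta-lactamase reporter driven by the Smad binding element were seeded overnight, exposed to DMSO-dissolved compounds for 5 hr at 37 C, 5% CO2, then loaded with FRET substrate for 2 hr at room temperature.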

[15] = qHTS assay to identify small molecule agonists of the estrogen receptor alpha (ER-alpha) signaling pathway in the presence of an antagonist - cell viability counter screen (AID 1259386);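 further: series mostly up to about 92 µM; cells exposed to compounds for 22 h at 37 °C before the viability read; nearly all actives have a fitted effect of over 30% in size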
Summary of the method: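 VM7Luc4E2 cells (endogenous full-length ER-alpha, 4×ERE-luciferase) were held 5 days in phenol red-free medium with 10% charcoal-stripped FBS, plated, then given 10.0nM ICI-182,780 and compounds at 15 concentrations for 22hr at 37C; viability read by CellTiter-Fluor fluorescence.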

[16] = biological target: Thyrotropin-releasing hormone receptor (Homo sapiens) (UniProt P34981); test: qHTS assay to identify small molecule antagonists of the thyrotropin-releasing hormone receptor (TRHR) signaling pathway (AID 1346877; active means well fitted inhibition curve with a large enough effect in the repeat runs, not every such curve was filed as active; further: series mostly up to about 51 µM)
Summary of the method: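 TRHR-expressing HEK293 cells were seeded, cultured 18 h at 37 °C, then loaded with calcium dye for 2 h. Compounds were pre-incubated 5 min at room temperature before 1 nM TRH (final) was added, and kinetic fluorescence was recorded for 3 min.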

[17] = qHTS assay to identify small molecule agonists of the progesterone receptor (PR) signaling pathway - cell viability counter screen (AID 1346799; calls by dose curve; further: nearly all actives have a fitted effect of over 45% in size; further: potency means the concentration at half of the fitted maximal effect)
Summary of the method: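 PR-UAS-bla HEK293T cells, 3,000 per well in medium with 2% charcoal-stripped FBS, were preincubated 6 hr at 37C, then exposed to compounds for 16 hr; viability was read as CellTiter-Glo luminescence after 30 min at room temperature.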

[18] = biological target: Estrogen receptor beta (Homo sapiens) (UniProt Q92731); test: qHTS assay to identify small molecule antagonists of the estrogen receptor beta (ER-beta) signaling pathway (AID 1259378; active means well fitted inhibition curve with a large enough effect in the signal ratio in the repeat runs, not every such curve was filed as active; the % refers to the signal ratio)
Summary of the method: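 ER-beta-UAS-bla HEK293T (GripTite) cells in 2% charcoal-stripped FBS medium were preincubated 6 hr at 37C, dosed with compound, then stimulated with 1 nM E2 (final) for 16 hr; beta-lactamase reporter read by B/G FRET fluorescence after 2 hr substrate loading.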

Measured: Potency

Chain of Thyrotropin receptor (Homo sapiens) (P16473 whole entry, looked up): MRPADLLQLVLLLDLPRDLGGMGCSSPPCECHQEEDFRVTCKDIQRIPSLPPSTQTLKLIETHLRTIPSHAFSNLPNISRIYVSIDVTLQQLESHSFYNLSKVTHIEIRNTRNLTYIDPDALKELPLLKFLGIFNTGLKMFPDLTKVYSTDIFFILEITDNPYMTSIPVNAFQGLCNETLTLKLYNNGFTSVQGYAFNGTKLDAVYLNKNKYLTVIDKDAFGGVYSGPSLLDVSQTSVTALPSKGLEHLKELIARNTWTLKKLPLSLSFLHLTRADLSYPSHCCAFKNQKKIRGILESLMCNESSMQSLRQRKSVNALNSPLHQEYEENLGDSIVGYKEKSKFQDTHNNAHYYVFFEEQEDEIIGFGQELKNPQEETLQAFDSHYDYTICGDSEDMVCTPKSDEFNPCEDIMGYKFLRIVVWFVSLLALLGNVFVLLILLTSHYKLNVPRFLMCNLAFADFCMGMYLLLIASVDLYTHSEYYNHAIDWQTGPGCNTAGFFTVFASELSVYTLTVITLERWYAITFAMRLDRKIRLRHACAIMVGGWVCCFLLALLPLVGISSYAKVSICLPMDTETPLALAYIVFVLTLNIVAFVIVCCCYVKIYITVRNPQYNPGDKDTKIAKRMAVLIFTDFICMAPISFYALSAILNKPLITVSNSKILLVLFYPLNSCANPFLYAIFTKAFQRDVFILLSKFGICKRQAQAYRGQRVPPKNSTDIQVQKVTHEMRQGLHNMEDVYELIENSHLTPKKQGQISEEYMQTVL
Chain of Thyrotropin-releasing hormone receptor (Homo sapiens) (P34981 whole entry, looked up): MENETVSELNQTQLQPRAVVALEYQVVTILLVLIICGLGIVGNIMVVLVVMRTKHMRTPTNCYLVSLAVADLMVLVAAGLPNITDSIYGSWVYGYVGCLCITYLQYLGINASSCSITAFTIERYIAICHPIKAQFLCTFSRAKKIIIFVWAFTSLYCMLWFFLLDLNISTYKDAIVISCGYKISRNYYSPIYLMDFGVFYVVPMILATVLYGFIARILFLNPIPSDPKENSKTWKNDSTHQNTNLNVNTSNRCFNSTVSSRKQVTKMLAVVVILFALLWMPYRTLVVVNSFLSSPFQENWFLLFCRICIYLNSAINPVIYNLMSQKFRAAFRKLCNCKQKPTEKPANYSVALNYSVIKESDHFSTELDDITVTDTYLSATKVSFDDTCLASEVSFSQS
Chain of Estrogen receptor (Homo sapiens) (P03372 whole entry, looked up): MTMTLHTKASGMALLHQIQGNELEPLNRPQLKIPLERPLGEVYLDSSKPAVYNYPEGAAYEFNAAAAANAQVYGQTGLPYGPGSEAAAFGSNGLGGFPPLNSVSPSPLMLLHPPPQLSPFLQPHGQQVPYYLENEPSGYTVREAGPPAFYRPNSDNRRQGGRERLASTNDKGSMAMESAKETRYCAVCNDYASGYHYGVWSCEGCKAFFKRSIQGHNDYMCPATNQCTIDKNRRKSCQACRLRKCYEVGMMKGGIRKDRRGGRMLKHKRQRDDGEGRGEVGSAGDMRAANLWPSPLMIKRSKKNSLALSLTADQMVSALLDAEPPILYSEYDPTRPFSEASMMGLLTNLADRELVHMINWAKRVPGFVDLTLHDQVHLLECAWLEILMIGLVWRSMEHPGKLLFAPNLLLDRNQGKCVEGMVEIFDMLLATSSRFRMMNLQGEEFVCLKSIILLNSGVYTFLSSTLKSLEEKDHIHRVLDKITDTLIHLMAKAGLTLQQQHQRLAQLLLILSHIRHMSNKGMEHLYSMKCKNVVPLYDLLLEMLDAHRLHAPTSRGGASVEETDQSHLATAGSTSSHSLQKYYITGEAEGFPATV
Chain of Progesterone receptor (Homo sapiens) (P06401 whole entry, looked up): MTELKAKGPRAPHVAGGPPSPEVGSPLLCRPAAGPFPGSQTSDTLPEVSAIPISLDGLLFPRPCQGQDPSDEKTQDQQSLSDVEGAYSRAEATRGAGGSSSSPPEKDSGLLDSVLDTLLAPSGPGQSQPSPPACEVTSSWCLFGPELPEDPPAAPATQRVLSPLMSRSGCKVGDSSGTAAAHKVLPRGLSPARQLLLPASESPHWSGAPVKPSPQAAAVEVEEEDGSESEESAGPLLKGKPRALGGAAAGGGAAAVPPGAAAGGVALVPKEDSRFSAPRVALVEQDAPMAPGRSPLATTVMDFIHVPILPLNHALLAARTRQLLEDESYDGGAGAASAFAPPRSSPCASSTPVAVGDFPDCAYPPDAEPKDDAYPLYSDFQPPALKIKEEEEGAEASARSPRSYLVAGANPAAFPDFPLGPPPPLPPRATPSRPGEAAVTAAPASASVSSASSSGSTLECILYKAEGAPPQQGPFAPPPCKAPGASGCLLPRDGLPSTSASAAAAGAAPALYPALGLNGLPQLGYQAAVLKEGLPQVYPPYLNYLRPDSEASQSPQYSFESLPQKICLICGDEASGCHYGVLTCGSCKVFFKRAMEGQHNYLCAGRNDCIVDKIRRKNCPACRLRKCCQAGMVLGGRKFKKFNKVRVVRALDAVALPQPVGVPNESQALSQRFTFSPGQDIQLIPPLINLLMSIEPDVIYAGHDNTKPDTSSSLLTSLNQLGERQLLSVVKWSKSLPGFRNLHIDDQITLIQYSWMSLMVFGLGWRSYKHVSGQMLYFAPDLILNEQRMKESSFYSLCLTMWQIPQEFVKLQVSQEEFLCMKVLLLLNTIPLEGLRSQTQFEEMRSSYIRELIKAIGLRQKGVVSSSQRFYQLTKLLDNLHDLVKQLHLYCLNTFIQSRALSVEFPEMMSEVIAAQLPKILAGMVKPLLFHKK
Chain of Estrogen receptor beta (Homo sapiens) (Q92731 whole entry, looked up): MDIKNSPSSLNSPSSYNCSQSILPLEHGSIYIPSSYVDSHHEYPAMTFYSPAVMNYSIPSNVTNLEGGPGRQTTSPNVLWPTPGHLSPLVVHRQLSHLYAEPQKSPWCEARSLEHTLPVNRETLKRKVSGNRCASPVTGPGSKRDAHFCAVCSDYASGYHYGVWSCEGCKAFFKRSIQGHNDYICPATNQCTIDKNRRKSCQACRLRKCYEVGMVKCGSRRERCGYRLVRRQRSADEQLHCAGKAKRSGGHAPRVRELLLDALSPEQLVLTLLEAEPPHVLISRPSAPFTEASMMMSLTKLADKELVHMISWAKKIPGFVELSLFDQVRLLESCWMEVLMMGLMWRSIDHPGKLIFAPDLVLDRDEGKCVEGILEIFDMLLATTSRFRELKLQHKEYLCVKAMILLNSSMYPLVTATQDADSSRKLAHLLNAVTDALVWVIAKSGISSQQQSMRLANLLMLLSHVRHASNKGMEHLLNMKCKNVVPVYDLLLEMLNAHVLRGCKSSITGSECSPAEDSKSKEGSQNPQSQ

C/C(=N/NC(=O)c1ccncc1)C(=O)O
not listed: [15] | [16] | [17] | [18]
inactive: all other assays above

CCCCC(=O)O[C@]1(C(=O)CO)CC[C@H]2[C@@H]3CCC4=CC(=O)CC[C@]4(C)[C@H]3[C@@H](O)C[C@@]21C
not listed: [8] | [9] | [17] | [18]
inactive: all other assays above

CCN(Cc1cccc(S(=O)(=O)O)c1)c1ccc(C(=C2C=CC(=[N+](CC)Cc3cccc(S(=O)(=O)[O-])c3)C=C2)c2ccccc2)cc1
not listed: [18]
inactive: all other assays above

COC(=O)CC(=O)C(C)(C)C
inactive: [1] | [2] | [3] | [6] | [7] | [8] | [9] | [12] | [13] | [14]

COC(=O)[C@@H]1CC2=CC(=O)CC[C@]2(C)[C@@]23O[C@@H]2C[C@@]2(C)[C@@H](CC[C@@]24CCC(=O)O4)[C@H]13
not listed: [10] | [15] | [17] | [18]
inactive: all other assays above

c1ccc(COCc2ccccc2)cc1
not listed: [6] | [9] | [18]
inactive: all other assays above

CCCCC1C(=O)N(c2ccccc2)N(c2ccc(O)cc2)C1=O (stereo not drawn)
active: [2] 7.5 µM | [4] 23.7 µM | [5] 29.8 µM
inactive: [1] | [15] | [12]

CC(N)CN (stereo not drawn)
not listed: [15] | [16] | [18]
inactive: all other assays above

Cc1cnc(C)c(C)n1
active: [17] 28.6 µM
not listed: [4] | [5] | [6] | [11] | [16] | [18]
inactive: all other assays above

O=C(O)Cc1ccc(-c2ccccc2)cc1
not listed: [18]
inactive: all other assays above

Fc1ccccc1[C@@H](F)COC1CCC(Nc2ncnc3[nH]ncc23)CC1 (stereo partly drawn)
inactive: [1] | [7] | [12] | [13] | [16]
active: [2] 12.2 µM | [4] 68.6 µM | [10] 27.3 µM

CCC(C)(C)C1CCC(O)CC1 (stereo not drawn)
not listed: [9] | [10] | [16] | [18]
inactive: all other assays above

CCOC(=O)c1ccccc1OC
not listed: [6] | [16]
inactive: all other assays above

ON(Cc1ccccc1)Cc1ccccc1
not listed: [17] | [18]
inactive: all other assays above

Nc1ccc(S(=O)(=O)O)cc1
not listed: [7] | [8] | [18]
inactive: all other assays above
